The results in this text go back to PubChem BioAssay (Tox21).

SMILES strings stand for the structures. “And” between values parts separate entries of the source, which are not always exact repeats. Identical values can stand only once. Values without a mark were called inactive. Results filed as inconclusive are left out. The source made the active and inactive calls. Unless noted, calls come from the whole dose curve; as a rule, active = well fitted curve in the direction sought with a large enough effect in the repeat runs; inconclusive = weak or mixed curves; inactive = no such curve, though single readings can be large; an effect the other way counts as inactive or inconclusive.

Assay [1] can be described thus: qHTS assay to identify small molecule agonists of the estrogen related receptor signaling pathway with the pleiotropic PPARgamma coactivator (PGC) (AID 1224823). The gist of the method:
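PGC/ERR reporter cells seeded 6 h, then exposed to compounds (23 nL in DMSO) for 18 h at 37 C. One-Glo luciferase luminescence read after 30 min at room temperature.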
A general note: In qHTS, concentration-response curves come from the screen itself.

Assay [2] is described as follows: qHTS assay to identify small molecule antagonists of the estrogen related receptor (ERR) signaling pathway from Tox21 library - cell viability counter screen (AID 1224834). Note: nearly all actives have a fitted effect of over 30% in size. The gist of the method:
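Cytotoxicity of test substances is gauged in the same ERR cells used for the antagonist screen, after 17.5 h of compound treatment at 37 C, by CellTiter-Fluor fluorescence measured after 30 min.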

In assay [3] the target is Luciferin 4-monooxygenase (Photinus pyralis) (UniProt P08659). Put plainly: qHTS assay to identify small molecule inhibitors of firefly luciferase (AID 1224835). Note: nearly all actives have a fitted effect of over 25% in size. The gist of the method: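 Inhibition of purified Photinus luciferase is measured by luminescence. Substrate levels (D-luciferin, ATP) sit at their KM values. Each compound is tested in a concentration series.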
Chain of Luciferin 4-monooxygenase (Photinus pyralis) (P08659 whole entry, looked up): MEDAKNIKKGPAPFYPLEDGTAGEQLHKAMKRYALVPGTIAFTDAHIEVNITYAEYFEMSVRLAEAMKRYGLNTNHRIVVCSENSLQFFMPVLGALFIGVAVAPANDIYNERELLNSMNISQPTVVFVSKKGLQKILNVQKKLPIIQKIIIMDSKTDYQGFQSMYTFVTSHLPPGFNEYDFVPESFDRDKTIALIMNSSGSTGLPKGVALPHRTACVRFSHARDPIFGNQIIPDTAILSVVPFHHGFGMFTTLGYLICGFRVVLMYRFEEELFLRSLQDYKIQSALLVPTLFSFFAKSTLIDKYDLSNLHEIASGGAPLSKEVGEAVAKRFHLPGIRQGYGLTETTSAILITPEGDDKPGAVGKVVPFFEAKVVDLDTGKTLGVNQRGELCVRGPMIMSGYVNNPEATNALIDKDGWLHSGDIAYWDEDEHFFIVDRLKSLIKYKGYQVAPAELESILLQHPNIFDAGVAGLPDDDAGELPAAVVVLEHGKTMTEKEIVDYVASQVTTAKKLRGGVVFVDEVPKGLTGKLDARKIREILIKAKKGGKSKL

The nature of assay [4]: qHTS assay to identify small molecule agonists of the constitutive androstane receptor (CAR) signaling pathway - cell viability counter screen (AID 1224836). Note: nearly all actives have a fitted effect of over 45% in size. Put shortly: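 Using CellTiter-Fluor, viability of HepG2 cells harbouring hCAR and CYP2B6-2.2kb was measured following 23 h incubation with a 15-concentration compound series plus PK11195 (0.75 uM final).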
A short description of assay [5]: qHTS assay to identify small molecule antagonists of the constitutive androstane receptor (CAR) signaling pathway - cell viability counter screen (AID 1224837). Note: nearly all actives have a fitted effect of over 45% in size. The gist of the method: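 Multiplexed cytotoxicity read-out for the CAR antagonist screen: double-stable HepG2-CYP2B6-hCAR cells co-treated with 50 nM CITCO (final) and compound over 15 concentrations, incubated 23 hr, then assessed by CellTiter-Fluor fluorescence.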

For assay [6], the target named is Nuclear receptor subfamily 1 group I member 3 (Homo sapiens) (UniProt Q14994). Put plainly: qHTS assay to identify small molecule agonists of the constitutive androstane receptor (CAR) signaling pathway (AID 1224839).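 For activation: HepG2 cells stably carrying human CAR and a CYP2B6 luciferase reporter.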 Note: nearly all actives have a fitted effect of over 15% in size. Note: potency is the fitted concentration of half-maximal effect. Put shortly: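 Double-stable HepG2 cells (hCAR, CYP2B6-2.2kb) seeded 4 h before compound addition. Exposure 24 h with 0.75 uM PK11195 final. Luciferase detected by ONE-Glo.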
Chain of Nuclear receptor subfamily 1 group I member 3 (Homo sapiens) (Q14994 whole entry, looked up): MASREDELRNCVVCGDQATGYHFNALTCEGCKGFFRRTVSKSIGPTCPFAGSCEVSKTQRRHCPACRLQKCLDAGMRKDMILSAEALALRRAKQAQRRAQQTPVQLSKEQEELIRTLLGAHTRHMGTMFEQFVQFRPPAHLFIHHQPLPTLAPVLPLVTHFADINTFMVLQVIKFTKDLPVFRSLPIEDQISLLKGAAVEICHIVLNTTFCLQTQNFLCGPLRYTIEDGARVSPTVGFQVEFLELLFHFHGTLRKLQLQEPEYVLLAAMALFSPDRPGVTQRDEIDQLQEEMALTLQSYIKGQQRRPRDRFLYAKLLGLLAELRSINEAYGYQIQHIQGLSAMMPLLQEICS

Assay [7] is described as follows: qHTS assay to identify small molecule antagonists of the estrogen related receptor signaling pathway with the pleiotropic PPARgamma coactivator (PGC) from Tox21 10K library - cell viability counter screen (AID 1224840; active = well fitted cell-killing curve with a large enough effect in the repeat runs, not every such curve was filed as active; note: nearly all actives have a fitted effect of over 40% in size). Put shortly:
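Step one, plate 2,000 PGC/ERR cells per well; step two, incubate 6 h at 37 C/5% CO2; step three, pin-transfer compounds; step four, incubate 17.5 h; step five, add CellTiter-Fluor and read fluorescence after 30 min.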

The nature of assay [8]: qHTS assay to identify small molecule antagonists of the estrogen related receptor signaling pathway with the pleiotropic PPARgamma coactivator (PGC) from Tox21 10K library (AID 1224841; call rule not given here; note: actives are mostly falling curves and most rising ones were filed inactive; nearly all actives have a fitted effect of over 50% in size; note: potency is the fitted concentration of half-maximal effect). Put shortly: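 Antagonism in this quantitative HTS is taken from loss of luciferase signal in PGC/ERR cells. Cells (2,000/well) are treated with compounds in DMSO after a 6 h settling period and read by One-Glo luminescence after 18 h.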

The nature of assay [9]: qHTS assay to identify small molecule agonists of the estrogen related receptor signaling pathway with the pleiotropic PPARgamma coactivator (PGC) from Tox21 10K library (AID 1224842). Note: nearly all actives have a fitted effect of over 15% in size. The gist of the method:
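Luminescence from One-Glo (30 min, room temperature) measured after PGC/ERR cells had 18 h at 37 C with pinned compound (23 nL in DMSO). Cells had been seeded at 2,000 per well and pre-incubated 6 h.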

A short description of assay [10]: qHTS assay to identify small molecule agonists of the hypoxia (HIF-1) signaling pathway - cell viability counter screen (AID 1224844; calls by dose curve; note: nearly all actives have a fitted effect of over 50% in size). The gist of the method:
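Tox21 10K compounds were added to HRE-bla ME-180 cells (0.5% dialyzed FBS) and incubated 17 hrs at 37C; ATP-based CellTiter-Glo luminescence then reported cell viability in the same wells.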

Assay [11] in a line: qHTS assay to identify small molecule agonists of H2AX (AID 1224845; active = well fitted activation curve with a large enough effect in the signal ratio in the repeat runs, not every such curve was filed as active; the % refers to the signal ratio). Put shortly:
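Phospho-H2AX Ser139 measured by HTRF (ex 320 nm; em 665 and 620 nm) after 24 hr antibody incubation. Compounds, 15 concentrations, 0.76% DMSO, were applied to CHO-K1 cells for 3hr at 37C before lysis.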

Assay [12] can be described thus: qHTS assay to identify small molecule agonists of the hypoxia (HIF-1) signaling pathway (AID 1224846; active = well fitted activation curve with a large enough effect in the signal ratio in the repeat runs, not every such curve was filed as active; the % refers to the signal ratio). Put shortly: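 Steps: seed ME-180 HRE-bla cells (2,000/well, 0.5% dialyzed FBS); incubate 5 hrs at 37C; pin-transfer compounds or DMSO; incubate 17 hrs; add LiveBLAzer B/G substrate CCF4-AM; measure reporter activation by FRET.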
Assay [13] is described as follows: qHTS assay to identify small molecule agonists of H2AX - cell viability counter screen (AID 1224847; calls by dose curve; note: nearly all actives have a fitted effect of over 30% in size; note: potency is the fitted concentration of half-maximal effect). The gist of the method:
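Quantitative HTS viability measurement: CHO-K1 wild-type cells in serum (10% FBS) medium, short 3 hr drug exposure at 37C with 0.76% DMSO, CellTiter-Glo luminescent detection.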

The nature of assay [14]: qHTS assay to identify small molecule antagonists of the estrogen related receptor (ERR) signaling pathway from Tox21 library (AID 1224848). Note: nearly all actives have a fitted effect of over 50% in size. Note: potency is the fitted concentration of half-maximal effect. Put shortly:
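Antagonist-mode screen of the Tox21 10K library in an NTP-provided ERR reporter cell line; 18 h compound exposure at 37 C, luminescence measured with ONE-Glo.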

A short description of assay [15]: qHTS assay to identify small molecule agonists of the estrogen related receptor (ERR) signaling pathway from Tox21 library (AID 1224849; calls by dose curve; note: nearly all actives have a fitted effect of over 15% in size). Particulars: ERR reporter cell line, ONE-Glo luciferase, 18 h; at 92.4 µM (top of the series) unless noted. Put shortly: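 Agonist signal is luciferase luminescence from an ERR reporter cell line treated 18 h at 37 C with DMSO-dissolved compounds, read 30 min after ONE-Glo addition at room temperature.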

Assay [16] in a line: qHTS RealTime-Glo MT Cell Viability Assay in HepG2 cells - 24 hour (AID 1224867). Note: nearly all actives have a fitted effect of over 50% in size. The gist of the method:
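HepG2 cells (600/well) were dispensed with RealTime-Glo reagents, incubated 5 h at 37 °C, then treated with compounds in DMSO for up to 40 h. Nonlytic NanoLuc luminescence reflecting viable cells was read at each stated time point.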

Assay [17] concerns the target Nuclear receptor subfamily 1 group I member 3 (Homo sapiens) (UniProt Q14994). As to the kind of experiment: qHTS assay to identify small molecule antagonists of the constitutive androstane receptor (CAR) signaling pathway (AID 1224838). Note: nearly all actives have a fitted effect of over 40% in size. The gist of the method:
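Compounds were titrated across 15 concentrations onto HepG2 cells double-stably expressing hCAR and a CYP2B6-2.2kb reporter, together with 50 nM CITCO (final). After 24 h at 37 C, luciferase activity was measured by luminescence.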

Assay [18] can be described thus: A CellTox Green Cytotoxicity Assay to monitor cytotoxicity in HEK293 cells - 0 hour (AID 1224869). Note: nearly all actives have a fitted effect of over 50% in size. Put shortly:
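Cytotoxicity was tracked continuously in HEK293 cells by a DNA-binding dye excluded from viable cells. Compounds were transferred in DMSO 5 h after seeding; fluorescence was recorded at intervals up to 40 h.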

Assay [19] concerns the target Thyrotropin receptor (Homo sapiens) (UniProt P16473). Put plainly: qHTS assay to identify small molecule agonists of the thyroid stimulating hormone receptor (TSHR) signaling pathway (AID 1224843; calls by dose curve; note: nearly all actives have a fitted effect of over 45% in size). Put shortly: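 Screening of the Tox21 10K collection used HEK293 cells engineered with TSHR at 800 cells per well. After a 30-min room-temperature compound exposure, HTRF cAMP reagents were added and fluorescence recorded 1 h later.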

Assay [20] is described as follows: qHTS RealTime-Glo MT Cell Viability Assay in HEK293 cells - 32 hour (AID 1224868). The gist of the method:
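HEK293 cells seeded with NanoLuc/prosubstrate reagent, rested 5 h at 37 C, then dosed and kept at 37 C up to 40 h. Nonlytic real-time luminescence from viable cells read at 0, 8, 16, 24, 32 and 40 h.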
% is set by controls: 0 for no effect and ±100 for the full control effect.

Chain of Thyrotropin receptor (Homo sapiens) (P16473 whole entry, looked up): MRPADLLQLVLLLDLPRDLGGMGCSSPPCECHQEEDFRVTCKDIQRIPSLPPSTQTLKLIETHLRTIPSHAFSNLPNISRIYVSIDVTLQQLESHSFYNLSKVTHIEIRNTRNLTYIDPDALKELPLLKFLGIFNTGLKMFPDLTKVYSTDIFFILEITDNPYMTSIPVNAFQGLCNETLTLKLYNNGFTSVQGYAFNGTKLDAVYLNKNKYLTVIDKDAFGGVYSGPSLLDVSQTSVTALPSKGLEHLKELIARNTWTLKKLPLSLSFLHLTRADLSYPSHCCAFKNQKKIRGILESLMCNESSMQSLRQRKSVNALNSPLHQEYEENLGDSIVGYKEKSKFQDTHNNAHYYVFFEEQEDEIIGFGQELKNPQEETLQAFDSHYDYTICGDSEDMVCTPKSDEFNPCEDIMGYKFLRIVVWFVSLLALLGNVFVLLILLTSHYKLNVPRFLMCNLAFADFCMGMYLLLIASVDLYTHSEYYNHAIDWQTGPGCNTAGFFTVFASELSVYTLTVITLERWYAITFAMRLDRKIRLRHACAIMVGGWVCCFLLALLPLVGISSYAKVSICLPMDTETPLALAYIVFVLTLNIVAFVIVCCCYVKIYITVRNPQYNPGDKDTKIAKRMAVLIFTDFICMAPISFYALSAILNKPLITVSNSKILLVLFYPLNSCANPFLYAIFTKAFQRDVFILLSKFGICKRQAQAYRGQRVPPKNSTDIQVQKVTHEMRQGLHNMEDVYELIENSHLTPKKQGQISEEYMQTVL

Turning to `CCCCOC(=O)c1ccccc1C(=O)OCc1ccccc1`, the molecule was classed as inactive in assay [1] and in [12]. The Potency entry in assay [2], in assay [3], in [4], in assay [5], in [7] and in assay [8] was “inactive” throughout. Further, the Potency entry in assay [9], in assay [10], in [11], in assay [13], in assay [14] and in assay [16] was “inactive” each time. Moreover, the Potency in assay [6] was 54.5 µM (active). The activity change, positive = activation in assay [15] was 3.01%.
In the case of `CC(O)(CS(=O)(=O)c1ccc(F)cc1)C(=O)Nc1ccc(C#N)c(C(F)(F)F)c1` (stereo unspecified), the outcome in assay [1] and in assay [12] was inactive. For the same molecule, the Potency entry in assay [2], in [3], in assay [4], in assay [5], in assay [17] and in assay [6] was “inactive” each time. Besides, the Potency entry in assay [7], in [9], in [10], in assay [11] and in assay [18] was “inactive” each time. For the same molecule, the Potency in assay [13] is 41.6 µM (active). For the same molecule, the activity change, positive = activation in assay [15] was -29.9% [at 42.5 µM].
With `CC/C(=N\OC/C=C/Cl)C1=C(O)CC(C2CCOCC2)CC1=O` (stereo unspecified), the Potency entry in assay [2], in [3], in assay [4], in assay [5], in [17] and in assay [6] was “inactive” in each case. For the same molecule, the Potency entry in [7], in assay [8], in [9], in [19], in [10] and in assay [11] was “inactive” throughout. Moreover, the Potency result in [13], in assay [14], in [16], in [20] and in assay [18] was “inactive” in each case. Besides, the molecule was classed as inactive in [12]. Besides, the activity change, positive = activation in assay [15] is 0.742%.
With `CC(=O)[C@H]1CC[C@H]2[C@@H]3CC[C@H]4C[C@](C)(O)CC[C@]4(C)[C@H]3CC[C@]12C`, the call in [1] and in assay [12] was inactive. Moreover, the Potency entry in assay [2], in assay [3], in assay [4], in [5], in assay [6] and in assay [7] was “inactive” in each case. Besides, the Potency entry in assay [8], in assay [9], in assay [19], in [11], in assay [13] and in assay [14] was “inactive” in each case. The Potency entry in assay [16] and in assay [20] was “inactive” each time. In assay [15], the activity change, positive = activation was 9.6% [at 42.5 µM].
`COC(C)(C)CCC[C@H](C)C/C=C/C(C)=C/C(=O)OC(C)C`: the Potency entry in assay [2], in [3], in assay [4], in [5], in [17] and in [6] was “inactive” each time. Besides, the Potency result in [7], in [8], in [9], in assay [19], in [10] and in assay [13] was “inactive” in each case. For the same molecule, the Potency result in assay [16], in [20] and in assay [18] was “inactive” each time. For the same molecule, the molecule was classed as inactive in [12]. For the same molecule, the activity change, positive = activation in assay [15] was -23.3%.
Consider `CCOC(=O)COc1cc(-c2nn(C)c(OC(F)F)c2Cl)c(F)cc1Cl`, for which the Potency entry in assay [2], in [3], in assay [4], in assay [5], in assay [17] and in assay [6] was “inactive” each time. Moreover, the Potency result in assay [7], in assay [8], in assay [9], in assay [10], in assay [11] and in assay [13] was “inactive” in each case. In addition, the Potency result in assay [14], in [16] and in assay [20] was “inactive” in each case. The result in assay [12] was inactive. The activity change, positive = activation in [15] was 3.17%.
On to `CCOP(=O)(OCC)Oc1ccc([N+](=O)[O-])cc1`, for which the Potency entry in assay [2], in assay [3], in assay [4], in [5], in assay [17] and in assay [6] was “inactive” each time. Further, the Potency entry in [7], in assay [9], in assay [19], in assay [10], in assay [11] and in assay [13] was “inactive” throughout. Besides, the Potency result in assay [16] and in assay [20] was “inactive” in each case. Moreover, the Potency in [8] was 19.6 µM (active) and 5.45 µM (active); in assay [14], 13.9 µM (active) and 12.2 µM (active). For the same molecule, the activity change, positive = activation in [15] is -65.4% and -61.8%.
Turning to `CC(Cl)Cl`, the Potency entry in assay [2], in assay [3], in assay [4], in assay [5], in [17] and in assay [6] was “inactive” throughout. Also, the Potency result in assay [7], in assay [8], in assay [9], in [19], in assay [10] and in assay [11] was “inactive” throughout. Besides, the Potency entry in [13], in assay [14], in [16] and in assay [20] was “inactive” each time. Moreover, the result in [12] was inactive. For the same molecule, in [15], the activity change, positive = activation was -9.34%.
